Bead autofluor – counter-screen for toxin protease inhibitors: compound fluorescence. fluorescence intensity (test concentration not listed). AID 624483. compound autofluorescence counterscreen, microsphere flow cytometry; stronger effect = higher value. 360,000 tested, 3.1% active; in the data active = fluorescence intensity above about 16000; inconclusive = no clear call, values can overlap the other calls
BoNT F protease – BoNT/F light chain protease inhibitors, primary screen, biochemical, flow cytometry, MLPCN library; Botulinum neurotoxin type F light chain protease (Clostridium botulinum); 360,000 tested, 0.22% active; inhibition, % at 10 µM; Multiplex microsphere protease cleavage assay; in the data active = inhibition above about 35%, passing the limit was not always enough; inconclusive = no clear call, values can overlap the other calls; also: plate controls were buffer without enzyme for full effect and enzyme alone for no effect
BH1578 lux ind – inducers of Vibrio cholerae quorum light production without autoinducers, primary screen, BH1578 luxS cqsA deficient, single point. V. cholerae BH1578 lux reporter, luminescence, 6 h. AID 588436, 2011. 350,000 tested, 0.16% active. activation, % at 18.7 µM; in the data active = activation mostly above about 9.7%, no sharp cut-off; inconclusive = no clear call, values can overlap the other calls; inactive = mostly below about 3.7%
BJeLR viability – MLPCN primary cell-based screen for lethality selective to Ras in HRASV12 cells; BJeLR (HRASV12) viability, CellTiter-Glo ATP luminescence, 48 h; inhibition, % (concentration not given with the values); 300,000 tested, 0.17% active; AID 1554, 2009; in the data active = inhibition above about 50%; inconclusive = no clear call, values can overlap the other calls
Anthrax LF prot – Bacillus anthracis LF protease inhibitors, primary screen, biochemical, multiplex microsphere, MLPCN library | Lethal factor (Bacillus anthracis), P15917 | multiplex microsphere protease cleavage assay | inhibition, % at 10 µM | 360,000 tested, 0.12% active; also: plate controls were buffer without enzyme for full effect and enzyme alone for no effect
Target sequence (P15917 whole entry, looked up): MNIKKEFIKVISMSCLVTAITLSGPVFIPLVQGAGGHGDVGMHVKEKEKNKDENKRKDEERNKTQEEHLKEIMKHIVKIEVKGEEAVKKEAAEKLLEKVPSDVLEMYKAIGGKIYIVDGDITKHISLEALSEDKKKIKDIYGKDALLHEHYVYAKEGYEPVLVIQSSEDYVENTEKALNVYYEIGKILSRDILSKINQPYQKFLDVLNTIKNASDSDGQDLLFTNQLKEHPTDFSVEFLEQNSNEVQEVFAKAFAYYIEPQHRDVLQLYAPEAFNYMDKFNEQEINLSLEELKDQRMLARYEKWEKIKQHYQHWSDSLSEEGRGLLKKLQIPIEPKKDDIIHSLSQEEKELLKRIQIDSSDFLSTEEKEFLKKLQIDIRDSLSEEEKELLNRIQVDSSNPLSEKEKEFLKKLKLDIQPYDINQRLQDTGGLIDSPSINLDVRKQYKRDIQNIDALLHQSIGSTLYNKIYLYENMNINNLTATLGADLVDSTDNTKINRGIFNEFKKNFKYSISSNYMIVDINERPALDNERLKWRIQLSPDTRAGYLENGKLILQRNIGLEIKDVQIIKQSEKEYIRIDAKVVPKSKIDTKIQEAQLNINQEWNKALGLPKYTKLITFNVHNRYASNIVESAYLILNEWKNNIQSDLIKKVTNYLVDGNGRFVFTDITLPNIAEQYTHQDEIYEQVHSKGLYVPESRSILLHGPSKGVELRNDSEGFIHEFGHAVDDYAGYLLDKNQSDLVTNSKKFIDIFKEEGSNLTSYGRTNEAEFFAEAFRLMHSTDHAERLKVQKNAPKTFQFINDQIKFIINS
BoNT A protease – BoNT/A light chain protease inhibitors, primary screen, biochemical, flow cytometry, MLPCN library; Botulinum neurotoxin type A light chain protease (Clostridium botulinum A str. ATCC 3502); multiplex microsphere protease substrate cleavage; inhibition, % at 10 µM; 360,000 tested, 0.17% active; AID 588499, 2011; also: plate controls were buffer without enzyme for full effect and enzyme alone for no effect
* marks the source's active call; other numbers are inactive results. An excerpt weighted towards active compounds, which were near 3.7% of everything screened. Rule as the data show it, unless noted: active = inhibition above about 30%; inconclusive = no clear call, values can overlap the other calls; inactive = below that.

Screening N#C/C(=C\c1ccc(N2CCOCC2)o1)C(=O)Nc1ccc(O)cc1 returned Bead autofluor 4565, BoNT F protease 2, BH1578 lux ind inactive, BJeLR viability 1, Anthrax LF prot -1 and BoNT A protease -1.
Screening c1cc2c3c(cccc3c1)-c1cnccc1-2 returned Bead autofluor 3875, BoNT F protease 2, BH1578 lux ind inactive, Anthrax LF prot 6 and BoNT A protease 0.
`Cc1cc(C(C)(C)C)cc(C)c1CCNC(=O)c1c(C)noc1C` gave Bead autofluor 5915, BoNT F protease -3, BH1578 lux ind inactive, Anthrax LF prot -2 and BoNT A protease 3.
CCOc1ncccc1C(=O)OCC(=O)Nc1cc(S(=O)(=O)N2CCOCC2)ccc1C was read as Bead autofluor 2006, BoNT F protease -1, BH1578 lux ind 0, BJeLR viability 1, Anthrax LF prot -2 and BoNT A protease 0.
`N#CCC1c2ccccc2CCN1C(=O)Nc1cccc(C(F)(F)F)c1` (configuration not stated) gave Bead autofluor 11347, BoNT F protease -3, BH1578 lux ind 0, BJeLR viability -3, Anthrax LF prot -1 and BoNT A protease 0.
For CC1Oc2ccccc2N(CC(=O)N(Cc2ccccc2)Cc2ccccn2)C1=O (configuration not stated) the results were Bead autofluor 23187*, BoNT F protease -1, BH1578 lux ind 0, BJeLR viability 0, Anthrax LF prot -3 and BoNT A protease 0.
CC(C)Oc1ccc2ccccc2c1CNC[C@H]1O[C@@H](n2ccc(N)nc2=O)[C@H](O)[C@@H]1O was read as Bead autofluor 3698, BoNT F protease -5, BH1578 lux ind 0, Anthrax LF prot -10 and BoNT A protease 0.
`COc1cc2[nH]cc(C(=O)NCc3ccccc3)c(=O)c2cc1OC` gave Bead autofluor 3753, BoNT F protease -24, BH1578 lux ind 0, BJeLR viability 1, Anthrax LF prot 1 and BoNT A protease 0.
Screening Cc1ccc(-n2c(Cn3nc(C(F)F)cc3C(F)F)n[nH]c2=S)cc1 returned Bead autofluor 22572*, BoNT F protease 2, BH1578 lux ind -1, BJeLR viability -14, Anthrax LF prot 2 and BoNT A protease 2.
For COc1ccc(S(=O)(=O)NCCC(=O)NCc2ccccc2)cc1 the results were Bead autofluor 21763*, BoNT F protease 1, BH1578 lux ind 0, BJeLR viability -3, Anthrax LF prot -4 and BoNT A protease 3.
Screening CCCNC(=O)Cn1cnc2sc(C(=O)N3CCN(c4ccc(F)cc4)CC3)c(C)c2c1=O returned Bead autofluor 20571*, BoNT F protease 1, BH1578 lux ind inactive, BJeLR viability -1, Anthrax LF prot -1 and BoNT A protease 0.
`COc1ccc(C(=O)Oc2coc(CSc3nnc(NC(=O)c4cccs4)s3)cc2=O)cc1` gave Bead autofluor 2075, BoNT F protease 3, BH1578 lux ind 0, BJeLR viability -13, Anthrax LF prot 0 and BoNT A protease 0.
`Cc1ccc(S(=O)(=O)N(C)Cc2cc3ccccc3[nH]c2=O)cc1` gave Bead autofluor 22031*, BoNT F protease -2, BH1578 lux ind inactive, BJeLR viability 0, Anthrax LF prot -9 and BoNT A protease 0.
O=C(Nc1ccc2c(c1)OCCO2)c1cccc(S(=O)(=O)N2CCCCC2)c1 was read as Bead autofluor 21092*, BoNT F protease -3, BH1578 lux ind 1, BJeLR viability 6, Anthrax LF prot -4 and BoNT A protease inconclusive.
CCOC(=O)CNc1c(-c2ccc(O)cc2)nc2ccc(Cl)cn12 was read as Bead autofluor 23767*, BoNT F protease 0, BH1578 lux ind 0, BJeLR viability 1, Anthrax LF prot -6 and BoNT A protease -1.
OCc1ccccc1NC(=S)Nc1cccnc1 was read as Bead autofluor 25402*, BoNT F protease -8, BH1578 lux ind inactive, BJeLR viability 2, Anthrax LF prot -3 and BoNT A protease -7.
O=C1NC(Cc2ccccc2)c2nc3cc(Cl)ccc3c(=O)n2-c2ncccc21 (configuration not stated) was read as Bead autofluor 3477, BoNT F protease -5, BH1578 lux ind inactive, Anthrax LF prot 3 and BoNT A protease 0.

Screens: PubChem BioAssay, several laboratories
